aSyn UTR act: Activators via SNCA 5'UTR binding, MLPCN; activity score, % (tested at 7.5 µM), hits read low; AID 1814; 300,000 compounds, 7.1% hits; alpha-synuclein 5'UTR reporter, activators screen; in the data active means activity score below about -60%
Starred values were filed as active, the others as inactive. A selection follows.

SMILES | aSyn UTR act
CCCCOc1ccc(-c2csc(N)n2)cc1[N+](=O)[O-] | -141*
Clc1ccc(/C=N/NC2=Nc3cccc4cccc2c34)cc1 | -191*
CC1=CC(C)(C)N(C(=O)CNC2CCCC2)c2cc(C)ccc21 | -107*
S=C(NCc1ccccn1)Nc1cccc(Cl)c1 | -73*
Cc1nc2cc(-c3ccc(Cl)cc3)nn2c(C)c1CCC(=O)NC(C)c1ccc2c(c1)OCCO2 (configuration not stated) | 74
O=C(Nc1ccc(-c2ccc([N+](=O)[O-])cc2)cc1)c1ccccc1F | -69*
Cc1ccc(C(=O)CSc2nnc(C(C)C)n2C)cc1C | -75*
Cc1ccsc1/C=N\NC(=O)c1n[nH]c2c1CCC2 | 69
CCOc1ccc(/C=C/C(=O)c2ccccc2)cc1OC | -112*
N/C(=N\NC(=O)c1cccs1)c1cc2ccccc2oc1=O | -64*
CCn1c(=O)c2cc(C(=O)NCCCOC)sc2c2ccccc21 | -85*
O=C(Nc1ccc2oc(-c3ccc4ccccc4c3)nc2c1)c1ccc2c(c1)OCCO2 | -113*
CCOC(=O)c1sc(Nc2cccc(Cl)c2)nc1C | -102*
Cc1cc(C)nc(Nc2n[nH]c(-c3cccc4ccccc34)n2)n1 | -88*
Cc1ccc(-n2nnc(-c3nccs3)n2)cc1 | 95
Cc1cccc(C(=O)Oc2ccc(/C=N/NC(=O)c3ccccc3O)cc2)c1 | -135*
Cc1ccc(C2=N/C(=C\N(C)C)C(=O)O2)cc1 | -144*
COc1ccc(C(=O)Nc2nc(C)c(C)s2)cc1OC | -142*
Clc1ccc(CSc2ncccn2)cc1 | -80*
O=C(Nc1nc2ccccc2[nH]1)C1CCCO1 (configuration not stated) | -79*
Cc1c(C)c2ccc(OCC(=O)Nc3nccs3)cc2oc1=O | 66
Cn1cc(/C=C2\SC(=O)N(c3ccc(O)cc3)C2=O)c2ccccc21 | -86*
COc1cc(NC(=O)C/C(C)=N/NC(=O)Cc2ccccc2)c(OC)cc1Cl | -69*
CSc1nsc(NC(=O)Cc2ccccc2)n1 | -85*
Cc1ccc(OCC(=O)N/N=C\c2cn(Cc3ccccc3)c3ccccc23)cc1C | 76
SMILES | aSyn UTR act
CCc1ccc(NC(=O)NCCCN2CCCC2=O)cc1 | -65*
C/C(=N\N=c1/sc2ccccc2n1C)c1ccccn1 | -122*
Fc1cccc2sc(Nc3nc4c(F)cccc4s3)nc12 | -210*
Cc1cc(C(=O)CSc2nc3ccccc3o2)c(C)n1CC1CCCO1 (configuration not stated) | -138*
Cc1cc(C(=O)N(C)C)sc1-c1ccccc1 | -132*
Cn1cc(C(=O)N/N=C/C(Br)=C\c2ccccc2)ccc1=O | -83*
CC(C)(C)c1ccc(NC(=S)NCc2cccs2)cc1 | -98*
Cc1cc(C)c2c3c(sc2n1)C(c1cccc(F)c1)C(C#N)=C(N)O3 (configuration not stated) | -76*
CCOc1ccccc1CNC(=O)C1CCN(c2nnc(C)c3c(C)n(-c4ccc(C)cc4)nc23)CC1 | 78
Cc1cc(C)c2c(CN3CCC(C)CC3)cc(=O)oc2c1 | -157*
CCOC(=O)c1snc(-c2ccc(F)cc2)c1N | -130*
COCCCNC(=S)NC(=O)c1ccc(C)cc1 | -125*
CCCc1cc(C(=O)NC2CCCCC2)no1 | -146*
O=C(CSc1nnnn1-c1ccc(Cl)cc1)NC(=O)Nc1ccc2c(c1)OCCO2 | -184*
Cc1snc2sc(C(=O)c3ccc(F)cc3)c(N)c12 | -96*
O=C(N/N=C/c1ccc(Br)cc1)c1ccc(Br)o1 | -207*
N#C/C(=N\Nc1cccc(F)c1)C(=N)N1CCCCCC1 | -95*
O=C(N/N=C/c1ccccc1O)C1CC(=O)N(c2ccc(Cl)cc2)C1 (configuration not stated) | 83
Oc1c(Br)cc(C=Nc2ccc3nc(-c4ccccc4)[nH]c3c2)c(O)c1Br | -124*
O=C(Nc1ccc(Cl)cn1)Nc1ccc(Cl)cn1 | -77*
CC(=O)N(/N=C1/C(=O)Nc2ccccc21)c1ccccc1 | -114*
COc1ccc2nc(NC(=O)C3COc4ccccc4O3)sc2c1 (configuration not stated) | -80*
O=C(Cn1cnc2c(cnn2-c2ccc(F)cc2)c1=O)NCc1ccco1 | -78*
COc1ccc(-c2noc(-c3ccc(Cl)cc3[N+](=O)[O-])n2)cc1OC | -118*
N#Cc1ccccc1NC(=O)c1ccc(-c2ccccc2Cl)o1 | -128*
SMILES | aSyn UTR act
O=C(NCc1ccc(F)cc1)c1cnn2ccccc12 | -87*
O=[N+]([O-])c1ccccc1S(=O)(=O)Oc1ccc(C(=S)N2CCOCC2)cc1 | -62*
CCc1cccc(NC(=O)c2cnn(-c3ccccc3)c2C)c1 | -144*
O=C(O)c1ccc(N/N=C/c2ccc3c(c2)OCO3)cc1 | 94
COc1cccc(NC(=O)C(=O)NCC2CCCN2S(=O)(=O)c2ccccc2)c1 (configuration not stated) | -216*
CCOC(=O)c1sc(=NC(=O)c2ccc(C)c(C)c2)n(C)c1C | -283*
O=C(NCCc1ccccc1)c1ccc(Cl)nc1 | -169*
CCOC(=O)C1CCN(C(=O)c2cc(COc3ccc(F)cc3F)on2)CC1 | -144*
COC(=O)c1ccc(NC(=O)Nc2ccc3c(c2)OCO3)cc1 | -66*
CC(C)(C)c1ccc(C(=O)Nc2sc3c(c2C(=O)O)CCC3)cc1 | 95
NC(=O)c1cccnc1Nc1cccc([N+](=O)[O-])c1 | -109*
O=C(O)c1cccc(N/N=C/c2cc(Br)cc(Br)c2O)c1 | -232*
C=CCNC(=O)c1ccc(CN(c2ccc(OCC)cc2)S(=O)(=O)c2ccc(C)cc2)cc1 | -93*
O=C(Nc1ccc2c(c1)OCO2)c1cnccn1 | -106*
COc1cccc(NC(=S)N/N=C2/CCCCc3ccccc32)c1 | -178*
CCC(C(=O)Nc1ccc2c(c1)OCCO2)n1nnc2ccccc2c1=O (configuration not stated) | -133*
COc1ccc(-c2nc(-c3ccc(O)cc3O)cs2)cc1OC | -94*
CN(C)c1ccc(/C=N/NC(=O)c2ccn(C)n2)cc1 | -115*
Cc1ccc2cc(CCNC(=O)c3cccs3)c(=O)[nH]c2c1C | -190*
O=C(Nc1ccc2c(c1)OCO2)c1cc(-c2ccccc2Cl)on1 | -143*
CCCCNC(=O)c1cc(-c2ccc(F)cc2)on1 | -592*
CC(C)c1ccc(/C=C2\CC/C(=C\C=N\N(C)C)C2=O)cc1 | -73*
CCn1nc(C(=O)OCC(=O)Nc2nc(-c3ccc(OC)cc3)cs2)c2ccccc2c1=O | -116*
Cc1cc(F)ccc1NC(=O)Nc1ccc2c(c1)OCO2 | -72*
COc1ccc(CNC(=O)c2c(C)oc3c2C(=O)c2ccccc2C3=O)cc1 | 103
SMILES | aSyn UTR act
c1cnc2nc(-c3ccc4c(c3)OCO4)cn2c1 | -93*
O=C(Cc1ccccc1[N+](=O)[O-])OCC(=O)c1c[nH]c2ccccc12 | -69*
CN1CCN(c2ccc(NC(=O)CSc3ccccc3)cc2F)CC1 | -107*
C=CCn1cccc(/C=C/C(=O)c2ccc(C(C)(C)C)cc2)c1=S | -74*
Nc1c(C(=O)Nc2ccc3c(c2)OCCO3)nnn1Cc1cccc(F)c1 | -176*
CCOC(=O)Cc1csc(/N=C/c2c(O)n(-c3ccc(C)c(C)c3)c(=O)c3ccccc23)n1 | 105
Cc1ccc(C)c(-c2nc3ccc(N)cc3[nH]2)c1 | -64*
COc1cc(Cl)ccc1OCc1cc(C(=O)N2C[C@H]3CC[C@H]2C3)no1 | -130*
CCOC(=O)Nc1nc(-c2ccc(Cl)cc2Cl)cs1 | -97*
O=C(Nc1nccs1)c1ccc(N2C(=O)[C@@H]3[C@H](C2=O)[C@H]2C=C[C@@H]3C2)cc1 | -147*

From PubChem
